Test results reported in ChEMBL document CHEMBL3988442, “University of Dundee, Small-Polar-MMV Screening Library” (2021).
Out of some 85,000 compounds screened, about 440 (0.52%) showed an effect of 50% or more. This is one part of a sample in which strong results are shown more often than they occur.

Assay: In vitro enzyme assay to detect hydrolysis of chlorophenol red-beta-D-[…] directly proportional to the number of Toxoplasma stably expressing beta-galactosidase
Format: functional, organism-based, Toxoplasma gondii
Parameters: scale not given: in the data most compounds retested in dose-response had high values

Row | SMILES | Percent Effect (10 µM) [%] | Percent Effect (50 µM) [%]
1 | CC(=O)c1c(C)cccc1NCC(=O)N(C)C |  | -19.59
2 | Cc1cc(NC(=O)NCc2cccnc2OC2CCCC2)n(C)n1 | -3.087 | 
3 | OCCCN(Cc1ccccc1)Cc1ccccn1 |  | -0.1376
4 | O=C(NCCSCc1ccco1)c1cccnc1O |  | -3.309
5 | Cc1ccc(CN(CCCn2ccnc2)Cc2cccs2)s1.O=C(O)CC(O)(CC(=O)O)C(=O)O | 13.55 | 
6 | Cc1nnc(SCC(=O)C(C)(C)C)[nH]1 |  | 12.7
7 | CC(C#N)CSc1ccccc1NCC(=O)NC1CCCCC1 (stereo unspecified) | -5.31 | 
8 | CCN1CC2(CC1=O)CN(Cc1ccsc1)CCN(C(=O)C(C)C)C2.O=C(O)C(F)(F)F (stereo unspecified) | -7.478 | 
9 | O=C(c1cnccn1)N1CCc2ncc(CN3CCOCC3)n2CC1 | -7.352 | 
10 | CCn1c(Nc2ccccc2OC)nc2c(C)nn(C)c2c1=O | -60.37 | 
11 | NCC(=O)Nc1ccccc1 |  | 0.1294
12 | Cc1nn(C)c2c(=O)n(Cc3ccc(F)cc3)nnc12 | 62.42 | 
13 | CN(C)CCNC(=O)c1cc(-c2cnc(N3CCCC3)nc2)cn1C.O=C(O)C(F)(F)F | 16.58 | 
14 | Cc1ccc(F)c(S(=O)(=O)NC[C@@H]2CCNC[C@H]2O)c1 |  | 0.2013
15 | COCCNc1nnc(-c2cnc(C)cn2)s1 | -7.364 | 
16 | CN1CCC(CNC(=O)CCc2cccs2)C1 (stereo unspecified) |  | -16.97

Row | SMILES | Percent Effect (10 µM) [%] | Percent Effect (50 µM) [%]
17 | O=C(Nc1nccs1)c1csc(NC2CCCC2)n1 | 94.63 | 
18 | COCCN1CCC(c2ccn[nH]2)CC1 |  | -6.586
19 | CN(C)S(=O)(=O)N1CCCC1c1ccsc1 (stereo unspecified) |  | 2.745
20 | CCN(CC)c1nc2nc[nH]c(=O)c2s1 |  | -4.057
21 | CC(=O)Nc1ncc(S(=O)(=O)Nc2ccc(C)cc2)s1 | 70.91 | 
22 | COCCN(CCOC)CC(=O)N(C)C |  | 56.58
23 | Cc1nc(C2(NCc3c(C)nn(C)c3N3CCOCC3)CCC2)no1 | 56.3 | 
24 | c1coc(CN2CCn3c(CN4CCOCC4)nnc3C2)c1 | 4.961 | 
25 | NCC(O)c1ccc(-c2ccccc2)cc1 (stereo unspecified) |  | 100.3
26 | CC(N)c1ccc(N2CCCCC2=O)cc1 (stereo unspecified) |  | 3.622
27 | CNc1cc(OC)ccn1 |  | -16.02
28 | CCc1noc(CC)c1CNC(=O)Nc1cccc(C(=O)N(C)C)c1 | -1.441 | 
29 | CC(=O)c1sc(NCCc2ccccn2)nc1C |  | -25.25
30 | CCCc1nc(NCCCOCC)c2c(n1)c(C)nn2CC | 72.53 | 
31 | CC(C)(C)C(=O)CCN1CCCCC1 |  | 28.4
